Each structure is given as a SMILES string. Several values for one entry are separate records, joined by “and”; a condition that tells them apart may be missing. Equal entries are not always repeated. In all, about 400,000 compounds went through this assay and about 2,200 (0.55%) were called active. About 1% were inconclusive and are not listed. The entries come from a sample that favours actives as a whole. Entries that show only a call come without a potency. A number with no mark means an inactive call. The call rests on the fitted dose curve; in most records, active means well fitted inhibition curve with a large enough effect; inconclusive means small, poorly fitted or top-dose-only effect, or another doubt; inactive means no such curve, though single readings can be large or run the other way.
Potency means the concentration at half of the fitted maximal effect.

Sequence of DNA polymerase kappa (Homo sapiens) (Q9UBT6 whole entry, looked up): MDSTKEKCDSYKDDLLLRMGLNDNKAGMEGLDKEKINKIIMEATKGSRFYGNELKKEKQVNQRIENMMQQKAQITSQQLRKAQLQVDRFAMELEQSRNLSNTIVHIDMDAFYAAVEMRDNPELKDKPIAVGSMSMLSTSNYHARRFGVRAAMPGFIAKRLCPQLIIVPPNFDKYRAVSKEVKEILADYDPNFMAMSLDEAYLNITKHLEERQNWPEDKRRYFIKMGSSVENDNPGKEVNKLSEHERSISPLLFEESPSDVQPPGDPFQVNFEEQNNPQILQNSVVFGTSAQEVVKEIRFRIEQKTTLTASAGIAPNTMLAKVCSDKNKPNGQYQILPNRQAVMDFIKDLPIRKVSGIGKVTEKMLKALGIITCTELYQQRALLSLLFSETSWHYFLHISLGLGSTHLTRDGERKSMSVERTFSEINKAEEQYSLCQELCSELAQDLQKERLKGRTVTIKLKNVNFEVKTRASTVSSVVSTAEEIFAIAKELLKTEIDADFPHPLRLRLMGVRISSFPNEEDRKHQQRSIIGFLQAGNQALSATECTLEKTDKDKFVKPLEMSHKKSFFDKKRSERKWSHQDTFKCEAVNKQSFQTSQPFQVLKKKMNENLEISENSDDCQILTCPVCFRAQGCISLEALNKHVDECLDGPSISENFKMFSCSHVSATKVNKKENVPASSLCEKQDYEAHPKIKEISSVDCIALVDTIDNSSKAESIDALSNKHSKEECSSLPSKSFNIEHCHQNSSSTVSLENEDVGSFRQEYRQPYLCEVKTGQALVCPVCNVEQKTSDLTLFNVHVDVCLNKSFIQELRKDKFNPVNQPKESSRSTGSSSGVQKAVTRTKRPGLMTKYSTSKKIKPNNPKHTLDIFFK

In the assay the target is DNA polymerase kappa (Homo sapiens) (UniProt Q9UBT6). The assay can be described thus: qHTS for Inhibitors of Polymerase Kappa. The settings on record: purified Pol kappa, fluorescent DNA synthesis assay, 10 min; series mostly up to 107 µM. Put shortly:
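Kinetic fluorescence screen: compound preincubated 15 min RT with 10 nM enzyme; 50 nM substrate (final) initiates; reads at 0/10 min.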
On to `COc1cc(NC(=O)c2cc3ccc4cccnc4c3[nH]2)cc(OC)c1OC`, for which the Potency entry was “inactive”.

With `CCN(CC)CCOc1ccc2c(c1)C(=NNC(=O)c1ccccn1)c1cc(OCCN(CC)CC)ccc1-2`, the Potency was 10 µM (active).

Regarding `S=c1[nH]c(=S)c2n[nH]nc2[nH]1`, the Potency entry is “inactive”.

For `COc1c(O)c2c(=O)cc(OC)c3c4c(OC)cc(=O)c5c(O)c(OC)c6c(c(c1C[C@@](C)(O)[C@H]6C(C)=O)c23)c54`, the Potency result was “inactive”.

Consider `COC1=C/C(=C/c2c(N)n3nc(CC(=O)N4CCOCC4)sc3nc2=O)C=CC1=O`, for which the Potency was 79.4 µM (active).

Turning to `O=C(COC(=O)c1cc(S(=O)(=O)N2CCOCC2)ccc1Cl)NCCc1ccccc1`, the Potency result was “inactive”.

Regarding `CCNc1ncc2ncc(=O)n(Cc3cccc(OC)c3)c2n1`, the Potency result was “inactive”.

In the case of `CC(=O)c1cccc(Nc2ccc3cc(S(=O)(=O)N4CCC(C)CC4)ccc3n2)c1`, the Potency result is “inactive”.

Take `O=P(O)(O)OC[C@H](O)CO`: the Potency entry was “inactive”.

Consider `NC(=O)C(=O)N/N=C/c1ccc([N+](=O)[O-])o1`, for which the Potency entry is “inactive”.

Consider `CC1(C)OC2CC3C4CCC5=CC(=O)CCC5(C)C4(F)C(O)CC3(C)[C@]2(C(=O)CCl)O1` (stereo not given in full), for which the Potency entry is “inactive”.

For the compound `CCOc1n[nH]c(-c2ccccc2)n1`, the Potency entry is “inactive”.

Regarding `CC1(C)OC2CO[C@]3(COS(N)(=O)=O)OC(C)(C)OC3C2O1` (stereo not given in full), the Potency result was “inactive”.

With `CC(=O)Nc1ccc(NC(=O)C2CCCN2S(=O)(=O)c2cccc(C(F)(F)F)c2)cc1` (stereo not given), the Potency result was “inactive”.

On to `COc1ccc(OCc2n[nH]c(=S)n2N)cc1`, for which the Potency result is “inactive”.

With `O=C(c1cc(C(F)(F)F)cc(C(F)(F)F)c1)N1CCC2(CCCN(Cc3ccncc3)C2)CC1`, the Potency entry is “inactive”.

With `Cc1cccc(-c2nnc(SC(C)C(=O)Nc3ccccc3)n2C)c1` (stereo not given), the Potency entry is “inactive”.

With `COc1ccc(CNc2ncncc2-c2ccccc2OC)c(OC)c1`, the Potency result is “inactive”.

Consider `N#Cc1cccc(-c2nc3cnc(N4CCNCC4)nc3n(C3CC3)c2=O)c1`, for which the Potency entry was “inactive”.

Regarding `C1=C(N2CCOCC2)/C(=C/c2nc3ccccc3[nH]2)CC1`, the Potency is 79.4 µM (active).

As to `CC(=O)/C(C)=N\O`, the activity, negative = inhibition was -8.23% [at 19.4 µM].

Regarding `N#C/C(=C\c1ccc(O)c(O)c1)C(N)=O`, the Potency is 10 µM (active).

`Nc1ccc(/C=C/c2ccnc3ccccc23)c([N+](=O)[O-])c1`: the Potency result was “inactive”.

Take `O=C(O)c1cccc(N=NN2CCCCCC2)c1`: the Potency entry is “inactive”.

As to `CS(=O)(=O)c1ccc2c(c1)SC1=NC(=O)/C(=C/c3ccco3)C(=N)N12`, the Potency was 35.5 µM (active).

For the compound `CCN(CC)/[N+]([O-])=N/OCOC(=O)Cc1c(C)n(C(=O)c2ccc(Cl)cc2)c2ccc(OC)cc12`, the Potency entry is “inactive”.

On to `CC(C)C(N)C(=O)OCCOCn1cnc2c(=O)[nH]c(N)nc21` (stereo not given), for which the Potency entry is “inactive”.

`O=C(Nc1ccc2nc(SCCOc3ccccc3)sc2c1)c1ccco1`: the Potency entry was “inactive”.

`COc1cc2nc(Cl)nc(NC3CC3)c2cc1OC`: the Potency entry is “inactive”.

In the case of `CC(=O)CC(c1ccccc1)C1C(=O)Oc2ccccc2C1=O` (stereo not given), the Potency entry is “inactive”.

As to `CN(CCOc1ccccc1)C(=O)c1cc(-c2ccco2)nc2ccccc12`, the Potency was 79.4 µM (active).

Turning to `O=P(O)(O)C(O)c1ccc2ccccc2c1` (stereo not given), the activity, negative = inhibition was 8.31% [at 19.4 µM].

Turning to `CC1CCN(C(=O)COC(=O)CCC(=O)c2cccs2)CC1`, the Potency entry was “inactive”.

With `CN(C)c1ccc(/C=C/C=C/c2ccnc3ccccc23)cc1`, the Potency result is “inactive”.

For the compound `O=C(c1cc2cc(Br)cc(Br)c2oc1=O)N1CCOCC1`, the Potency result was “inactive”.

In the case of `CC(C)c1ccc(Cn2c(COc3ccccc3)nc3ccccc32)cc1`, the Potency entry was “inactive”.

In the case of `CC(C)C1N=C2c3ccccc3N=C(SCC(=O)c3ccc(O)c(O)c3)N2C1=O` (stereo not given), the Potency is 20 µM (active).

`COc1ccc(Cl)cc1NC(=O)CCC(=O)c1ccc(C)cc1`: the Potency entry was “inactive”.

Regarding `CN(c1ccccc1)S(=O)(=O)c1ccc(Cl)c(C(=O)OCC(=O)NCc2ccco2)c1`, the Potency was 79.4 µM (active).

Turning to `FC(F)(F)c1ccccc1-c1cc(NCc2ccccc2)ncn1`, the Potency entry was “inactive”.

As for `Cc1ccc(/C=C/C(=O)Nc2ccc([N+](=O)[O-])c(NC(=O)/C=C/c3ccc(C)o3)c2)o1`, the Potency is 28.2 µM (active).

Consider `O=C1C(c2[nH]c3ccccc3c2O)=Nc2ccccc21`, for which the activity, negative = inhibition was -10.8% [at 19.4 µM].

Turning to `CC(C)=CCC/C(C)=C/CC/C(C)=C/CC/C(C)=C/CO`, the Potency entry is “inactive”.

In the case of `CCOC(OCC)OCC`, the Potency entry is “inactive”.

Regarding `CCOc1ccc(C(=O)N2CCN(CCc3ccccn3)CC2)cc1`, the Potency result was “inactive”.

Turning to `COC(=O)[C@@H]1CC2=CC(=O)CC[C@]2(C)[C@@]23O[C@@H]2C[C@@]2(C)[C@@H](CC[C@@]24CCC(=O)O4)[C@H]13`, the Potency entry was “inactive”.

Consider `Cc1cccc(C)c1NC(=O)NC1=CCCN1C`, for which the activity, negative = inhibition is 0.19% [at 19.4 µM].

Turning to `CC(=O)c1ccc(NC(=O)CSc2nnc(NC(=O)Nc3ccccc3)s2)cc1`, the Potency result was “inactive”.

Consider `Nc1ncnc2nnsc12`, for which the Potency result was “inactive”.

In the case of `C=COC(=O)N1CCN(/[N+]([O-])=N/Oc2ccc([N+](=O)[O-])cc2[N+](=O)[O-])CC1`, the Potency entry was “inactive”.

Turning to `O=C(Nc1ccc(Cl)cc1)c1cnn2c1NC(=C1CC1)C=C2C(F)F`, the Potency entry is “inactive”.

Take `CC(=O)c1ccc(S(=O)(=O)N2CCC(Oc3ccc(-n4cnnn4)cc3)CC2)cc1`: the Potency result is “inactive”.

Turning to `CN1CCOC1c1ccc(C2OCCN2C)cc1` (stereo not given), the Potency is 39.8 µM (active).

Regarding `OCCNc1ncnc2oc(-c3ccco3)c(-c3ccco3)c12`, the Potency was 11.2 µM (active).

Regarding `COc1ccc(-c2oc3ncnc(NCCCO)c3c2-c2ccc(OC)cc2)cc1`, the Potency result was “inactive”.

On to `Cc1nc2cnc(N3CCNCC3)nc2n(Cc2ccc(F)cc2)c1=O`, for which the Potency entry was “inactive”.

For the compound `N#Cc1ccc[n+](CC(=O)c2ccc(F)cc2)c1`, the Potency result is “inactive”.

For the compound `CC(C)c1ccc2c(c1)c(SC(C)(C)C)c(CC(C)(C)C(=O)O)n2Cc1ccc(Cl)cc1`, the Potency was 29.9 µM (active) and 79.4 µM (active).

As to `CC1(C)CC(=O)c2cc(C(=O)NCc3ccccc3)c(=O)[nH]c2C1`, the Potency result was “inactive”.

`CN=C1S/C(=C\c2c(OC)cc(OC)cc2OC)C(=O)N1C`: the Potency result is “inactive”.

As for `Cc1ccc(-c2ncc(Cl)cc2-c2ccc(S(C)(=O)=O)cc2)cn1`, the Potency entry is “inactive”.

Regarding `COc1ccc(-c2cc(C(=O)NCc3cc(OC)c(OC)c(OC)c3)[nH]n2)cc1`, the Potency entry is “inactive”.

With `CC1(C)OC2CC(=O)OC[C@@]23C1CC(=O)[C@]1(C)C3CC[C@@]2(C)C(c3ccoc3)OC(=O)C3O[C@@]321` (stereo not given in full), the Potency entry is “inactive”.

Regarding `Cc1nc2cnc(Oc3cccc(Cl)c3)nc2n(C2CC2)c1=O`, the Potency result was “inactive”.

For `COc1cccc(NC(=O)COC(=O)/C=C/c2ccco2)c1`, the Potency was 79.4 µM (active).

Take `N#Cc1ccc[n+](CC(=O)c2ccc(O)c(O)c2)c1`: the Potency was 0.891 µM (active).

As to `C=C1/C(=C\C=C2\CCCC3(C)C2CCC3C(C)/C=C/C(O)C2CC2)CC(O)CC1O` (stereo not given), the Potency result was “inactive”.

On to `Cc1ccccc1NC(=O)Cn1c(=O)n(CCc2ccccc2)c(=O)c2ccccc21`, for which the Potency result was “inactive”.

Consider `Cc1noc(C)c1S(=O)(=O)Nc1ccc(C(=O)O)cc1`, for which the Potency entry is “inactive”.

Regarding `CC(=O)c1sc2nc(SCC(=O)N3CCCCC3)[nH]c(=O)c2c1C`, the Potency was 79.4 µM (active).

As for `COCOc1cc(O)c(C(=O)/C=C/c2ccc(OCOC)c(OCOC)c2)c(OCOC)c1`, the Potency result is “inactive”.

Take `CC(=O)OCC(=O)[C@@]1(O)CCC2C3CCC4=CC(=O)CC[C@@]4(C)[C@]3(F)C(O)C[C@]21C` (stereo not given in full): the Potency entry is “inactive”.

As to `O=C1C[C@H]2C=CCc3cccc(c32)CN1Cc1ccccc1`, the Potency result was “inactive”.

For `Cc1ccc(Nc2nnc(-c3ccc(C)c(S(=O)(=O)N4CCCCC4)c3)c3ccccc23)cc1`, the Potency result was “inactive”.

For the compound `Cc1c(C)n(Cc2ccc(Cl)cc2)c2ccc(C(=O)N3CCN(c4ccccc4F)CC3)cc12`, the Potency entry is “inactive”.

With `O=[N+]([O-])c1ccc(/C=C/c2ccc3cccnc3c2)cc1`, the Potency entry was “inactive”.

On to `O=C1COc2c1ccc(O)c2O`, for which the Potency is 25.1 µM (active).

Take `O=c1c(-c2ccc(F)cc2)nc2cnc(N3CCNCC3)nc2n1Cc1cccs1`: the Potency entry is “inactive”.

For `CCC(C)Cn1c(O)cc2nn(-c3nc4ccccc4s3)c(=O)c-2c1C` (stereo not given), the Potency was 25.1 µM (active).

For the compound `CCOC(=O)C1C/C(=C\C(C)=O)c2cccc(C(F)(F)F)c2O1` (stereo not given), the Potency entry is “inactive”.

Turning to `CC1(C)C=Cc2c(ccc(C(=O)/C=C/c3ccccc3)c2O)O1`, the Potency result was “inactive”.

`Cc1ccc(Cl)cc1NC(=O)CCS(=O)(=O)c1ccc(Br)s1`: the Potency entry was “inactive”.

`CC(=O)NC(=O)c1ccccc1O`: the activity, negative = inhibition is -8.55% [at 19.4 µM].

On to `COC(=O)N1CCC2(CCCN(c3ccncc3)C2)CC1`, for which the Potency entry is “inactive”.

In the case of `C=C1C=C(C)n2ncc(C(=O)Nc3ccccc3O)c2N1`, the Potency result was “inactive”.

Consider `CSc1nnc(SCc2nc3sc(C(=O)O)c(C)c3c(=O)[nH]2)s1`, for which the Potency was 25.1 µM (active).

With `NC(=O)Nc1ccc(/C=C/c2ccnc3ccccc23)cc1`, the Potency result was “inactive”.

For the compound `Nc1ncn(C2OC(CO)C(O)C2O)c(=O)n1` (stereo not given), the Potency result is “inactive”.

Turning to `CN(C(=O)CSc1nnc(NC(=O)Nc2ccccc2)s1)c1ccccc1`, the Potency result is “inactive”.

Take `C=C(C)C1CC=C(C)C(O)C1` (stereo not given): the Potency entry was “inactive”.

As to `O=C(c1cnccn1)N1CCC2(CCN(Cc3cc(C(F)(F)F)cc(C(F)(F)F)c3)CC2)CC1`, the Potency result was “inactive”.

As for `COc1ccccc1-n1c(-c2cc(-c3ccco3)[nH]n2)n[nH]c1=S`, the Potency was 17.8 µM (active).

With `COc1ccc(NC(=O)COCc2cc(-c3ccco3)on2)cc1`, the Potency entry was “inactive”.

Regarding `Cc1noc2ncnc(NCc3ccccc3Cl)c12`, the Potency entry was “inactive”.

On to `COc1ccc(OC)c(NC(=O)/C=C/c2ccc(C)o2)c1`, for which the Potency entry was “inactive”.

Take `Cc1cccc(C(=O)NC(=S)N2CCN(c3ccc([N+](=O)[O-])cc3)CC2)c1`: the Potency result was “inactive”.

`CC(=O)Oc1c2c(c3c(c1CC=C(C)C)O[C@@]14C(=CC5CC1C(C)(C)OC4(C/C=C(\C)C(=O)O)C5=O)C3=O)OC(C)(CCC=C(C)C)C=C2` (stereo not given in full): the Potency is 31.6 µM (active).

Turning to `Cc1ccc(C(=O)O)cc1-c1ccc(/C=C2\SC(=O)N(CC(=O)Nc3ccc4c(c3)OCO4)C2=O)o1`, the Potency was 28.2 µM (active).

For the compound `CCOc1ccccc1C1NC(=O)NC(C)=C1C(=O)OCc1ccco1` (stereo not given), the Potency entry is “inactive”.

In the case of `c1ccc2c(Nc3ccncc3)nc(-c3ccoc3)nc2c1`, the Potency is 28.2 µM (active).

The values are drawn from PubChem BioAssay AID588579 (National Center for Advancing Translational Sciences (NCATS), 2011).
